Measured values: PubChem BioAssay (NCATS)
Results filed as inconclusive are left out. Unmarked numbers belong to inactive results. Active and inactive are the calls of the source. The call rests on the fitted dose curve; in most records, active means well fitted cell-killing curve with a large enough effect; inconclusive means small, poorly fitted or top-dose-only effect, or effect the other way; inactive means flat fitted curve, though single readings scatter. Bridge positions count the residues as written; N and C are the ends. Square brackets hold non-standard residues; d marks the D form. Side chains are listed from the residue outwards. Peptide text beside a SMILES is read from it. * marks the point of attachment. Phg(4-OMe) = COc1ccc([C@H](N)C(=O)O)cc1; d(aIle) = CC[C@H](C)[C@@H](N)C(=O)O; d(aThr) = C[C@@H](O)[C@@H](N)C(=O)O; NMeF = CN[C@@H](Cc1ccccc1)C(=O)O; Isobutyryl = CC(C)C(=O)*

Experiment: UWB1.289-WTBRCA1 Cancer Cell Toxicity qHTS against the NCATS CANVASS Library (AID 1347354)
Details: UWB1.289-WTBRCA1 viability, CellTiter-Glo luminescence, 72 h; series mostly up to 38.3 µM; activity change, negative = cytotoxicity: at the top concentration
Excerpt: Natural products and their derivatives continue to be wellsprings of nascent therapeutic potential. However, many laboratories have limited resources for biological evaluation, leaving their previously isolated or synthesized compounds largely or completely untested. To address this issue, the Canvass library of natural products was assembled (https://tripod.nih.gov/canvass), in collaboration with academic and industry researchers, for quantitative high-throughput screening (qHTS) across a diverse set of cell-based and biochemical assays. The pure (>85% purity by liquid chromatography/mass spectrometry [LC/MS]) Canvass library of 346 natural products were submitted by 45 academic laboratories and companies around the world. We collected pure natural products to circumvent deconvolution and structure elucidation due to time and resource limitations. The library was formatted into 1536-well plates and evaluated in 50 qHTS (in an 11-pnt concentration series) bioassays with broad scope of disease-relevant mechanisms. The resulting data set from 50 different assays was then systematically analyzed to identify overall trends and specific natural products with interesting biological activities. Reported herein are the results of each individual qHTS and their corresponding assay protocol. National Center for Advancing Translational Sciences (NCATS), Rockville, MD National Institute of Health (NIH), Bethesda, Maryland
Cancer Cell Toxicity COV-362, OV-KATE, OV-SAHO, UWB1.289, UWB1.289-WTBRCA1, HEK-293, HPAF-II, Panc-1005, SW1088, and U-118MG-screen protocol. 1. In a 1536 well, white solid bottom tissue culture plates (Corning 7494), corresponding cells (COV-362, OV-KATE, OV-SAHO, UWB1.289, UWB1.289-WTBRCA1, HEK-293, HPAF-II, Panc-1005, SW1088, or U-118MG) were dispensed in each well at a final concentration of 1000 cells / well (6uL volume) using the Multidrop Combi (Thermo Fisher Scientific) dispenser. 2. The plates were incubated for 4 hours at 37 degrees C/5% CO2/95% Rh. 3. Compounds were pin transferred (~23nL volume) via Wako Pin-tool (Wako Automation, Richmond VA) equipped with a 1536 pin head. The assay plates were treated with compounds in an 11-pnt concentration series with a final concentration range of […] to 85uM. 4. Bortezomib was used as a single dose control (0.5mM column 4, rows 1 - 32) at a final concentration of 1.9uM and as a 16pnt titration (1mM; 1:2 dilution; 16-points; n = 2; column 3, rows 1 - 32) with final concentration range of 0.1nM - 3.8uM. 5. The assay plates were incubated for 72 hours at 37 degrees C/5% CO2/95% Rh. 6. 3uL CellTiter-Glo detection reagent was then added to the plates (columns 2 - 48, rows 1 - 32) and incubated at room temperature for additional 15min. 7. Luminescence signal was acquired via the ViewLux plate reader (PerkinElmer) using a clear filter, 2 second exposure and 2x binning settings.
On the % scale 0 is the no-effect control and ±100 the full control effect; potency means the concentration at half of the fitted maximal effect.

Q: With C[C@@]12CCC[C@@](C)(C(=O)O)[C@H]1CC[C@@]13C[C@@H](CC[C@H]12)[C@](C)(O)C3 as the compound, how does the “activity change, negative = cytotoxicity” value read?
A: The value was 3.77%.

Q: Which Potency does the source give for CCCc1c2c([nH]c(=O)c1C)C(=O)c1[nH]c(=O)c(C)c(CCC)c1C2=O here?
A: Its Potency is 7.47 µM (active).

Q: With COc1ccc2[nH]c3c(c2c1)CCN1C[C@H]2C[C@@H](OC(=O)c4cc(OC)c(OC)c(OC)c4)[C@H](OC)[C@@H](OC)[C@H]2C[C@H]31 as the compound, how does the “activity change, negative = cytotoxicity” value read?
A: Its value is -0.13%.

Q: For C=C(C)CC[C@H](Cc1c(O)cc(O)c2c1O[C@H](c1ccc(O)cc1)CC2=O)C(=C)C, which “activity change, negative = cytotoxicity” value is on record?
A: The value was -25.8%.

Q: Which “activity change, negative = cytotoxicity” value does the source give for O[C@H]1C=C2[C@H]3CN(Cc4cc5c(cc43)OCO5)[C@H]2C[C@@H]1O here?
A: The value was -17.6%.

Q: Which “outcome” value does the source give for CC(=O)c1c(C)cc2c(c1O)C(=O)c1c(O)cc(O)cc1C2=O here?
A: The value was “inactive”.

Q: For CC1=C2CC[C@]3(C)[C@H](CC=C4[C@@H]5CC(C)(C)CC[C@@H]5C(=O)[C@H](O)[C@]43C)[C@@]2(C)C=C(O)C1=O, which “activity change, negative = cytotoxicity” value is on record?
A: The value was 1.05%.

Q: For CC[C@H](C)[C@H]1NC(=O)[C@@H](NC(=O)C(C)C)[C@@H](C)OC(=O)[C@H](COC(=O)CNC(C)=O)NC(=O)[C@@H]([C@@H](C)O)NC(=O)[C@H](Cc2ccccc2)N(C)C(=O)[C@H](c2ccc(OC)cc2)NC1=O (Isobutyryl-T[d(aIle)][Phg(4-OMe)][NMeF][d(aThr)]S([Gly-Ac]); ester 1-C), which “outcome” value is on record?
A: Its value is “inactive”.

Q: For CCC(=O)N[C@@H](C[C@H](C)C(Cl)(Cl)Cl)C(=O)N1C(=O)C=C(OC)[C@@H]1CC(C)C, which “activity change, negative = cytotoxicity” value is on record?
A: The value was -0.611%.

Q: Which “activity change, negative = cytotoxicity” value does the source give for C/C(=C\[C@@H](C)CC/C=C/CC/C=C/C(=O)O)[C@H](O)[C@H](C)C(=O)CCCC1CC(=O)NC(=O)C1 here?
A: Its value is 14.4%.

Q: With CC1=C(C)C(=O)OC(C(C)C2(O)CCC3C4C5OC5C5(O)CC=CC(=O)C5(C)C4CCC32C)C1 (stereo not given) as the compound, how does the “activity change, negative = cytotoxicity” value read?
A: Its value is -13.5%.

Q: With C/C=C1/CN2C3CC1C1C=CC(=O)N4c5ccccc5[C@@]3(C[C@@H]2C2=C[C@H]3C5CC6N(CC[C@@]67c6ccccc6N(C2=O)[C@@H]37)C/C5=C/C)[C@H]14 (stereo not given in full) as the compound, how does the Potency read?
A: The Potency was 16.7 µM (active).

Q: For C/C1=C/[C@@H](C)[C@H](O)[C@@H](O)/C=C/CC/C=C/C(=O)O[C@@H]1[C@H](C)C(=O)CCCC1CC(=O)NC(=O)C1, which “outcome” value is on record?
A: Its value is “inactive”.

Q: For CN1C(=O)C(=O)N2C(=C[C@]3(c4c[nH]c5ccccc45)c4ccccc4N[C@H]23)C1=O, which “outcome” value is on record?
A: The value was “inactive”.

Q: Which “activity change, negative = cytotoxicity” value does the source give for C=C1CC[C@@H](Br)C(C)(C)[C@]12CC=C(C)C(=O)C2 here?
A: The value was 0.0987%.

Q: With C=C1CC[C@@H](O[C@H]2C[C@@](O)([C@H](C)NC(=O)c3[nH]c(C)c(Cl)c3Cl)[C@H](O)[C@@H](C)O2)[C@@H]2C=C[C@H](C)C(/C(O)=C3/C(=O)[C@H](C(C)C)N([C@@H]4O[C@H](C)[C@H](OC(N)=O)[C@H](OC(C)=O)[C@@H]4OC)C3=O)[C@@H]12 (stereo not given in full) as the compound, how does the “activity change, negative = cytotoxicity” value read?
A: The value was -12.2%.

Q: For COc1ccc([C@@H]2c3cc4c(cc3C[C@H](C)C2C)OCO4)cc1OC (stereo not given in full), which “activity change, negative = cytotoxicity” value is on record?
A: The value was -20%.

Q: Which “outcome” value does the source give for C/C=C/[C@H]1[C@H]2C(=O)c3c(O)c(C)c(O)c(C)c3[C@]1(C(=O)O)C(=O)C=C2C here?
A: Its value is “inactive”.

Q: With C=C[C@@](C)(O)CC[C@@H]1[C@@]2(C)CCCC(C)(C)[C@@H]2CC[C@@]1(C)O as the compound, how does the “activity change, negative = cytotoxicity” value read?
A: Its value is -8.99%.

Q: Which “activity change, negative = cytotoxicity” value does the source give for O=C1c2c(O)cc(O)cc2OC(c2ccc(O)cc2)C1O (stereo not given) here?
A: The value was 1.27%.

Q: For COc1cc2c(c(O)c1O)C(=O)c1c(coc1C)C2=O, which Potency is on record?
A: The Potency was 18.8 µM (active).

Q: For CC(=O)O[C@H]1c2ccccc2-c2c3c(cc4c2[C@@H]1N(C(C)=O)CC4)OCO3, which “activity change, negative = cytotoxicity” value is on record?
A: Its value is -22.1%.

Q: With COc1cc2c(cc1OC)[C@@H](c1ccc3c(c1)OCO3)C(C)C(C)C2=O (stereo not given in full) as the compound, how does the “activity change, negative = cytotoxicity” value read?
A: Its value is -11.4%.

Q: With O=c1cc(-c2ccc(O)cc2)oc2cc(O)c([C@@H]3OC(CO)[C@H](O)[C@@H](O)[C@H]3O)c(O)c12 (stereo not given in full) as the compound, how does the “activity change, negative = cytotoxicity” value read?
A: The value was 13.9%.

Q: Which “activity change, negative = cytotoxicity” value does the source give for COc1ccc(-c2oc3cc(OC)cc(OC)c3c(=O)c2O)cc1 here?
A: The value was -2.19%.

Q: Which “activity change, negative = cytotoxicity” value does the source give for C[C@H]1C=C[C@H]2CCCC[C@@H]2[C@H]1C(=O)[C@H]1CC2=C(C(=O)O)CCN2C1=O here?
A: The value was 0.939%.

Q: With CC(C)[C@]12CC[C@@]3(C)[C@H](C)CC[C@H](O)[C@@]3(CC1)c1cc3c(cc12)[nH]c1ccccc13 as the compound, how does the “activity change, negative = cytotoxicity” value read?
A: The value was -3.02%.

Q: Which “outcome” value does the source give for C=C[C@@]1(C)CC[C@@H]([C@H](C)C(C)=O)O1 here?
A: The value was “inactive”.

Q: With CN1CC[C@@]23c4ccccc4N[C@@H]1[C@@]21CCN(C)[C@@H]3Nc2ccccc21 as the compound, how does the “outcome” value read?
A: The value was “inactive”.

Q: With CC(C)=CCC[C@]1(C)[C@H]2CC(=O)[C@@]3(CO3)[C@@H]1C2 as the compound, how does the “outcome” value read?
A: The value was “inactive”.

Q: With CO[C@@H](C[C@@H](C)[C@@H](O)/C=C/C=C/CNC(=O)C(C)(C)[C@H](O)\C(C)=C/C=C\C=C\Cc1cnco1)[C@]1(O)[C@@H](C)C(=O)N(C)[C@@]12COC2=O as the compound, how does the “outcome” value read?
A: The value was “inactive”.

Q: For CC(C)=CC[C@H]1C[C@@]2(CC=C(C)C)C(=O)[C@](CC=C(C)C)(C(=O)C(C(=O)c3ccccc3)=C2O)C1(C)C, which Potency is on record?
A: The Potency was 11.8 µM (active).

Q: With CC(C)=CCC/C(C)=C/Cc1cc([C@@H]2CC(=O)c3c(cc(O)c(CC=C(C)C)c3O)O2)ccc1O as the compound, how does the “activity change, negative = cytotoxicity” value read?
A: Its value is -19.9%.

Q: With O=C1OC(CCO)c2cccc(O)c21 (stereo not given) as the compound, how does the “outcome” value read?
A: Its value is “inactive”.

Q: Which “outcome” value does the source give for C=C1C[C@]23C=CC(=O)[C@@](C)(CCCC(C)C(=O)N[C@@H](CO)C(=O)O)[C@@H]2C[C@@H]1CC3 (stereo not given in full) here?
A: The value was “inactive”.

Q: For COc1ccc([C@@H]2c3cc4c(cc3C(=O)C(C)C2C)OCO4)cc1OC (stereo not given in full), which “activity change, negative = cytotoxicity” value is on record?
A: The value was 9.32%.

Q: For C/C=C1/C2=CCCN3C(=O)O[C@H]([C@H]1O)[C@H]23, which “activity change, negative = cytotoxicity” value is on record?
A: Its value is -3.12%.

Q: With C=C1[C@@]2(C)CC3C4(C)CCC(O)C(C)(C)C4CCC3(C)[C@]1(C(=O)OC)C(=O)C(C)(O)C2=O (stereo not given in full) as the compound, how does the “outcome” value read?
A: The value was “inactive”.

Q: With CC(C)=CCCC(C)(O)[C@H]1CC=C(C)C(O)C1 (stereo not given in full) as the compound, how does the “outcome” value read?
A: The value was “inactive”.

Q: With COC(=O)[C@]1([C@H]2CCC(=O)O2)CC(=O)c2c(O)cc(C)cc2O1 as the compound, how does the “outcome” value read?
A: The value was “inactive”.
